Several values for one entry are separate records, joined by “and”; a condition that tells them apart may be missing. Identical values can stand only once.
Experiments:
[1] = target: T1, Transcription intermediary factor 1-alpha (Homo sapiens) (UniProt O15164); details: Compound concentration 20.0 uM, Protein concentration 2.0 uM, Result type QC Liability
T1 sequence (whole entry): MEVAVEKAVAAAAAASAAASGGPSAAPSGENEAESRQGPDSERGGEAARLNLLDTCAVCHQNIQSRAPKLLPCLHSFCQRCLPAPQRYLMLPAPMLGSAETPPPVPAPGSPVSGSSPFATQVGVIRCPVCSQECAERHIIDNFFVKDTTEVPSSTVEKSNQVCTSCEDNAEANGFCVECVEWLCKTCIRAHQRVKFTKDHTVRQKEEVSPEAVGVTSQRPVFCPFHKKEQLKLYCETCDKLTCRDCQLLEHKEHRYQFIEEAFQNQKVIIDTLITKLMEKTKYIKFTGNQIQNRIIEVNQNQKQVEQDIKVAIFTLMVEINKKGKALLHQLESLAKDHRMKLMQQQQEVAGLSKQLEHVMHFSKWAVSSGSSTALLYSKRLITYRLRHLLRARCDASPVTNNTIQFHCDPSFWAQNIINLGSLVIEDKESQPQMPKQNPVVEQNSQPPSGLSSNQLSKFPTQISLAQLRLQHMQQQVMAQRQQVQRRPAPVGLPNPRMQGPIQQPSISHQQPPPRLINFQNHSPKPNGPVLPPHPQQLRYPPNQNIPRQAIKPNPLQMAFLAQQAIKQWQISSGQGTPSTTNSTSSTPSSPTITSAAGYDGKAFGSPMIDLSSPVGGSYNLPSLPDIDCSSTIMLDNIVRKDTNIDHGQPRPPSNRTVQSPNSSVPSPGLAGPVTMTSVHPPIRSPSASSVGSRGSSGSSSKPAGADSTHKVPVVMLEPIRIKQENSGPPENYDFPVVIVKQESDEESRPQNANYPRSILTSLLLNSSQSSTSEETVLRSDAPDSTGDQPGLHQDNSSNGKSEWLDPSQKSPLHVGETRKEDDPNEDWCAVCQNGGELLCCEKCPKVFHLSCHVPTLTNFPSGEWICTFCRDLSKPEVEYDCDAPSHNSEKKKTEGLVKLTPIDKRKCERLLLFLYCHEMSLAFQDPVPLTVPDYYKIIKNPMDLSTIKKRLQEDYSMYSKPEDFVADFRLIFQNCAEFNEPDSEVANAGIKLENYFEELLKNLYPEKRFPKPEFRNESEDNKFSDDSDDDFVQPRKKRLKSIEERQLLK

[2] = target: Bromodomain-containing protein 4 (Homo sapiens) (UniProt O60885); details: Compound concentration 20.0 uM, Protein concentration 2.0 uM, Result type QC Liability

Row | Compound | ΔTm [1] | ΔTm [2]
1 | COc1ccccc1S(=O)(=O)Nc1ccc2c(c1)CN(C)C(=O)N2 | -1.03 °C | 
2 | CCC(F)(F)c1cc(N2CCC(S(C)(=O)=O)CC2)nc2sc(C(N)=O)c(N)c12 | 0.36 °C and -3.9 °C and -0.99 °C | -3.68 °C and -1.82 °C and -0.22 °C
3 | COc1cnccc1Nc1nc(-c2nn(Cc3c(F)cc(OCCO)cc3F)c3ccccc23)ncc1OC | -4.33 °C | 0.84 °C
4 | Cc1cc(OCCC(C)(C)O)cc(C)c1-c1ccc(F)c2c1CC[C@H]2Oc1ccc2c(c1)OC[C@H]2CC(=O)O | -2.29 °C | -2.75 °C
5 | CN1CCc2cc(Nc3ncc(C(F)(F)F)c(NCc4cc[nH]n4)n3)ccc2C1 | -1.85 °C | -1.83 °C
6 | O=C(O)CCCc1cc2cc(Cl)ccc2n1S(=O)(=O)c1ccc2ncsc2c1 | -1.33 °C | -3.71 °C
7 | O=C(Nc1ccnc(NC(=O)C2CC2)c1)c1c(Cl)cccc1Cl | -3.69 °C | -1.81 °C
8 | CCc1nc(-c2cccc(C)c2)c(-c2ccnc(NC(=O)c3ccccc3)c2)s1 | -1.26 °C | -1.99 °C
9 | Cc1ncc(C(=O)Nc2cc(C(C)(C)C)on2)cc1-n1cc(-c2cnn(C)c2C)nn1 | -3.56 °C | -3.35 °C
10 | O=C(CNC(=O)c1ccc(-c2ccccc2)cc1)NC1CCCc2ccccc21 (centres undefined) | 2.55 °C | -5.93 °C
11 | Cc1nc2ccc(Oc3ccc(F)cc3)cc2c(=O)n1C[C@H]1CCCN(C(C)C)C1 | 0.18 °C | 0.67 °C
12 | CN(C)[C@H]1C[C@H](n2cnc(-c3ccc(F)cn3)c2-c2ccnc3[nH]ccc23)C1 | -2.35 °C | -2.13 °C
13 | CCNC(=O)c1ccc2c(c1)NC(=O)/C2=C(\Nc1ccc(CN(C)C)cc1)c1ccccc1 | 0.37 °C and -3.62 °C | 
14 | COc1cc2ncnc(Nc3cccc(O)c3)c2cc1OC | -0.88 °C | 0.18 °C
15 | Oc1c(-c2cccnc2)cnn1-c1ccccn1 | 0.29 °C | -1.85 °C
16 | CNC(=O)c1cc(C(=O)N[C@H]2[C@@H]3COC[C@@H]32)cc2c1O[C@H](CF)[C@H]2c1ccccc1 | -2.73 °C | 

Row | Compound | ΔTm [1] | ΔTm [2]
17 | NS(=O)(=O)c1ccc(Nc2nc(OCC3CCCCC3)c3nc[nH]c3n2)cc1 | -0.84 °C | 0.59 °C
18 | O=C(O)CCCCCC[C@@H]1C(=O)NC(=O)N1CCC(O)C1CCCCC1 (some centres undefined) | -0.56 °C | -1.84 °C
19 | Cn1cc(NC(=O)c2ccc3nc4n(c3c2)CCCNC4=O)nc1C(=O)NC1CCCC1 | -2.92 °C | -1.16 °C
20 | Clc1ccc(-c2nc3sccn3c2/C=N/OCc2ccc(Cl)c(Cl)c2)cc1 | -1.95 °C | -1.58 °C
21 | COc1ccc2c(O[C@@H]3C[C@H]4C(=O)N[C@]5(C(=O)O)CC5/C=C\CCCCC[C@H](NC(=O)OC5CCCC5)C(=O)N4C3)cc(-c3csc(NC(=O)C(C)C)n3)nc2c1C (some centres undefined) | 0.14 °C [middle of 4 runs] | 
22 | Cn1nc(C(=O)NCc2ccc(C(=O)O)cc2)cc1-c1ccc2[nH]ccc2c1 | 0.43 °C | -0.1 °C
23 | N[C@@H]1CCCC[C@H]1Oc1ccc2ncc(-c3cc4ccccc4o3)n2n1 | -0.16 °C | -0.47 °C
24 | COc1cccc(CNc2ccc(S(=O)(=O)Nc3nc4ccccc4s3)cc2)c1O | 0.53 °C | 0.58 °C
25 | CCCCNc1ncc2c(-c3ccc(CN4CCN(C)CC4)cc3)cn([C@H]3CC[C@H](O)CC3)c2n1 | -0.35 °C | -3.24 °C
26 | CCn1c(-c2nonc2N)nc2ccccc21 | -1.27 °C | -0.33 °C
27 | COc1nc2ccc([C@@](O)(c3ccccc3)C3CCN(C(C)=O)CC3)cc2c(Cl)c1Cc1ccc(-n2cccn2)cc1 | -0.87 °C | -3.41 °C
28 | Cc1cccc(CC(=O)N2CCc3c2ccc(-c2cn(C)c4ncnc(N)c24)c3F)n1 | -2.22 °C | -0.38 °C
29 | COc1cc(Cl)c(C(=O)N[C@@H](CN[C@H]2CC[C@@H](N)CC2)Cc2ccc(C#N)cc2)cc1-c1ccc(CN[C@H](C)c2ccc(C)cc2)o1 | -2.42 °C | -1.12 °C
30 | CCOc1cc(CC(=O)N[C@@H](CC(C)C)c2ccccc2N2CCCCC2)ccc1C(=O)O | -1.24 °C | -0.4 °C
31 | COCc1nc2cnc3cc(-c4c(C)noc4C)c(OC[C@H]4CCNC4)cc3c2n1[C@H](C)c1ccccc1 | -1.74 °C | 
32 | Cc1nc(-c2ccc(C(F)(F)F)cc2)sc1C(=O)NCc1ccc(OC(C)(C)C(=O)O)cc1 | -1.73 °C | -2.8 °C

Reference: ChEMBL document CHEMBL5308504, “Tm Shift (DSF) assay results for EUbOPEN Chemogenomics Library” (2023)
